Experimental data as given in PubChem BioAssay (NCATS).
Records with an inconclusive call do not appear. Activity calls are given as the source filed them. Calls follow the shape of the dose curve; as a rule, active = well fitted curve in the direction sought with a large enough effect; inconclusive = small, poorly fitted or top-dose-only effect, or another doubt; inactive = no such curve, though single readings can be large; an effect the other way counts as inactive or inconclusive.

What was measured:
[1] = molecular target: Glutathione peroxidase 1 (Homo sapiens) (UniProt P07203); test: Primary qHTS Assay for Inhibitors of Recombinant Selenoprotein Glutathione Peroxidase 1 (GPX1) (AID 1845191); also: nearly all actives have a fitted effect of over 65% in size; as to activity, negative = inhibition: % is scaled to controls: 0 for no effect and ±100 for the full control effect
In short: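 GR-coupled readout: NADPH consumption tracked by fluorescence, ex 340/em 450 nm, at t=0 and after 15 min at RT. Final mix 10 nM GPX1, 1 mM GSH, 0.5 mM CHP, 0.5 mM NADPH, 100 nM GR, 0.01% BSA, following 30 min enzyme–compound preincubation.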

[2] = molecular target: Phospholipid hydroperoxide glutathione peroxidase GPX4 (Homo sapiens) (UniProt P36969); test: Primary qHTS Assay for Inhibitors of Recombinant Selenoprotein Glutathione Peroxidase 4 (GPX4) (AID 1845192); also: nearly all actives have a fitted effect of over 65% in size; as to activity change, negative = inhibition: series mostly up to about 50 µM; % is scaled to controls: 0 for no effect and ±100 for the full control effect
In short: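 Steps: GPX4 plus compound, 30 min RT; add GR/GSH/NADPH master mix; start with cumene hydroperoxide; read 340/450 nm fluorescence at 0 and 15 min. Finals were 200 nM GPX4, 1 mM GSH, 0.5 mM CHP, 0.5 mM NADPH, 100 nM GR.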

[3] = molecular target: Luciferin 4-monooxygenase (Photinus pyralis) (UniProt P08659); test: Primary firefly luciferase (FLuc) qHTS assay for identification of artifact compounds. (AID 1845220); also: nearly all actives have a fitted effect of over 60% in size; also: potency is read from the fitted curve at half-maximal effect;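 as to activity change, negative = inhibition: series mostly up to about 54 µM; plate controls were DMSO vehicle for no effect and no enzyme for full effect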
In short: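 Enzymatic FLuc inhibition assay: compounds pre-exposed to luciferin/ATP (10 uM each) for 15 min, then purified P. pyralis enzyme at 10 nM added. Read-out: luminescence at 5 min.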

[4] = Primary fluorescence-based thiol-reactive (MSTI) qHTS assay for identification of artifact compounds. (AID 1845221); also: nearly all actives have a fitted effect of over 65% in size; also: potency is read from the fitted curve at half-maximal effect;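 as to activity change, negative = thiol reactive: series mostly up to about 54 µM; thiol-reactive compounds lower the probe fluorescence signal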
In short: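 One-hour, room-temperature, dark incubation of compound with 4 uM MSTI in PBS (pH 7.4, 2% DMSO) precedes a fluorescence read at 525 nm excitation, 598 nm emission; Hill-equation fitting yields concentration-response values.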

[5] = Primary redox qHTS assay for identification of artifact compounds. (AID 1845223);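 also: 0% = DMSO and 100% = reference compound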
In short: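 Redox-cycling detection via DTT (250 uM final) oxidation coupled to Amplex Red (25 uM)/HRP (250 mU/mL) in HBSS. 15 min preincubation plus 30 min after DTT, room temperature. Ex/Em 525/598 nm; 4-parameter Hill fit against DMSO and 10 uM DA3003.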

[6] = test system: Nanoluciferase (engineered Oplophorus gracilirostris luciferase); test: Primary Nanoluciferase (NLuc) qHTS assay for identification of artifact compounds. (AID 1845222);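 also: NLuc secreted into diluted conditioned medium of S16 cells; series mostly up to about 54 µM; 0% = DMSO and -100% = no enzyme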
In short: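 S16 cell supernatant NLuc, 1:55; cpds qHTS; 15 min RT dark; Nano-Glo substrate 1:100, 5 min; luminescence; Hill fit of % inhibition.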

Phospholipid hydroperoxide glutathione peroxidase GPX4 (Homo sapiens), sequence (P36969 whole entry, looked up): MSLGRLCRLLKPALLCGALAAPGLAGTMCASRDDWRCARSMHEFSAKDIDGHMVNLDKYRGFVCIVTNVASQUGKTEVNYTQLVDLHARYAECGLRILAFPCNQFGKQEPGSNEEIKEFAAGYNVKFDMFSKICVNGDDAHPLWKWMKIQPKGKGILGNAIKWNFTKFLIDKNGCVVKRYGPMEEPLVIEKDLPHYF
Glutathione peroxidase 1 (Homo sapiens), sequence (P07203 whole entry, looked up): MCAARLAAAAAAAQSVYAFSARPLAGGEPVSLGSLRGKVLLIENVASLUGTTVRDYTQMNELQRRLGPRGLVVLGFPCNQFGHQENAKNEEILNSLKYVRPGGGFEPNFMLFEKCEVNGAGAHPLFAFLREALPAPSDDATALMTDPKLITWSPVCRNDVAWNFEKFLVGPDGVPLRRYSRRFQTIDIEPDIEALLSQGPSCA

COC(=O)CCSCc1ccc(-c2onc(C)c2NC(=O)OC(C)c2ccccc2Cl)cc1 (stereo not drawn)
inactive: Potency [1] | Potency [2] | Potency [3] | Potency [4] | Potency [5]

C=CC(C)(O)CC/C=C(\C)C(=O)OC1C(O)C(CO)OC(OC(=O)C23CCC(C)(C)CC2C2=CCC4C5(C)CCC(OC6OC(COC7OCC(OC(C)=O)C(O)C7OC7OC(COC(C)=O)C(O)C(O)C7O)C(O)C(O)C6O)C(C)(C)C5CCC4(C)C2(C)C(O)C3O)C1OC1OCC(OC2OCC(O)C(OC3OCC(O)C(O)C3O)C2O)C(O)C1O (stereo not drawn)
inactive: outcome [1] inactive [at 9.52 µM] | outcome [2] inactive [at 9.73 µM] | activity change, negative = inhibition [3] 0.903% [at 6.45 µM] | activity change, negative = thiol reactive [4] 213% [at 6.41 µM] | redox activity (% of DA3003) [5] -2.76% [at 6.41 µM]

O=C1NC(=O)C(c2cn(-c3ccccc3)nc2-c2ccc(F)cc2)N1 (stereo not drawn)
inactive: Potency [1] | Potency [2] | Potency [3] | Potency [4] | Potency [5]

C=CC1(C)CC(OC(=O)/C(C)=C\COC(C)=O)C(C(=C)C(=O)O)C(O)C1C(=C)CO (stereo not drawn)
inactive: Potency [1] | Potency [2] | Potency [3] | Potency [4] | Potency [6] | Potency [5]

CC(=O)N[C@@H](C(=O)O[C@H]1CCC(C)(C)[C@@H]2CCC3=C(COC3=O)[C@@]12C)C(C)C
inactive: Potency [1] | Potency [2] | Potency [3] | Potency [4] | Potency [5]

O=C(NCC(O)CO)c1ccncc1Nc1ccc(I)cc1F (stereo not drawn)
inactive: Potency [1] | Potency [2] | Potency [3] | Potency [4] | Potency [5]

C=C(C)C1Cc2cc(C(=O)OC3OC(CO)C(O)C(O)C3O)ccc2O1 (stereo not drawn)
inactive: Potency [1] | Potency [2] | Potency [3] | Potency [5]
active: Potency [4] 9.27 µM

CC(C)N(CCCCOCC(=O)NS(C)(=O)=O)c1cnc(-c2ccccc2)c(-c2ccccc2)n1
inactive: Potency [1] | Potency [2] | Potency [3] | Potency [4] | Potency [5]

COc1cc(Br)c(S(=O)(=O)Nc2ccc(C(F)(F)F)c(O[C@@H]3CCN(C)C3)c2)cc1OC
inactive: Potency [1] | Potency [2] | Potency [3] | Potency [4] | Potency [5]

Cc1cc(C)c(CNC(=O)c2cc(-c3ccc(CN4CCOCC4)cc3)cc3c2cnn3C2CCCC2)c(=O)[nH]1
inactive: Potency [1] | Potency [2] | Potency [3] | Potency [4] | Potency [5]

COc1c2c(c(CO)c3c1C(=O)OC3)OC1(C)CCC3(O)C(C)(C)OC(=O)CCC3(C)C1C2 (stereo not drawn)
inactive: Potency [1] | Potency [2] | Potency [3] | Potency [4] | Potency [5]

N#Cc1cc(F)cc(-c2nc(-c3ccccn3)no2)c1
active: Potency [3] 7.57 µM
inactive: Potency [1] | Potency [2] | Potency [4] | Potency [5]

Cc1c(C(=O)N2CCOc3ccc(-c4ccc(N)nc4)cc3C2)ccc(S(C)(=O)=O)c1F
inactive: Potency [1] | Potency [2] | Potency [3] | Potency [4] | Potency [5]

Cc1noc(-c2ccc(-c3ccc(CC(=O)O)cc3)cc2)c1NC(=O)O[C@H](C)c1ccccc1
inactive: Potency [1] | Potency [2] | Potency [3] | Potency [4] | Potency [5]

C=C(C(=O)O)C1CC(O)C2(C)CCCC(=C)C2C1 (stereo not drawn)
inactive: Potency [1] | Potency [2] | Potency [3] | Potency [4] | Potency [6] | Potency [5]

CNS(=O)(=O)CC1CCC(N(C)c2ncnc3[nH]ccc23)CC1 (stereo not drawn)
inactive: Potency [1] | Potency [2] | Potency [3] | Potency [4] | Potency [6] | Potency [5]

Nc1ncnc2c1nc(N)n2[C@@H]1O[C@H](CO)[C@@H](O)[C@H]1O
inactive: Potency [1] | Potency [2] | Potency [3] | Potency [4] | Potency [5]

CC(C)(C)NC(=O)[C@@H](c1cccnc1)N(C(=O)c1ccco1)c1ccc(C(C)(C)C)cc1
inactive: Potency [1] | Potency [2] | Potency [3] | Potency [4] | Potency [5]

COC(=O)CCc1cc2ccoc2c(OC)c1O[C@@H]1O[C@H](CO)[C@@H](O)[C@H](O)[C@H]1O
inactive: Potency [1] | Potency [2] | Potency [3] | Potency [4] | Potency [5]

CCOC(=O)c1cc(C#N)c(N2CCC(C(=O)NS(=O)(=O)Cc3ccccc3)CC2)nc1C
inactive: Potency [1] | Potency [2] | Potency [3] | Potency [4] | Potency [5]

CC(=O)O[C@H]1[C@H](O[C@H]2[C@@H]3C=CO[C@@H](O[C@@H]4O[C@H](CO)[C@@H](O)[C@H](O)[C@H]4O)[C@@H]3[C@@]3(CO)O[C@@H]23)O[C@@H](C)[C@H](OC(=O)/C=C/c2ccccc2)[C@H]1OC(=O)/C=C/c1ccccc1
inactive: Potency [1] | Potency [2] | outcome [3] inactive [at 11.6 µM] | activity change, negative = thiol reactive [4] 2.44% [at 11.5 µM] | activity, negative = inhibition [6] 2.49% [at 11.6 µM] | redox activity (% of DA3003) [5] 5.63% [at 11.5 µM]

CC(CO)C1CCC2(C)CC3C(CO)CC(O)C3C(C)(O)C/C=C/12 (stereo not drawn)
inactive: Potency [1] | Potency [2] | Potency [3] | Potency [6]
